This is an account of results in ChEMBL document CHEMBL4513216, “Probing the Open Global Health Chemical Diversity Library for Multistage-Active Starting Points for Next-Generation Antimalarials” (ACS Infect Dis, 2020).

In all, about 69,000 compounds went through this assay and about 8,600 (12%) showed an effect of 50% or more. Only a selection was taken, and strong results are over-represented in it overall.

For this test, the system named is Plasmodium berghei. The test can be described thus: Screen against P. berghei liver stage (PbLuc), transformed with Luciferase, at 10uM. As to conditions: tested at 10 uM. Type of test: functional, HepG2.
As for `Cc1ccc(C)c(CSc2nnc(C(N)Cc3ccccc3)o2)c1` (stereo not drawn), the INHIBITION was 43.8%.
Next, `c1c[nH]c(CN2CCC3(CC2)COCCN(CCN2CCCC2)C3)c1`: -15.3%.
The same measure for `CCc1cc(O)n2nc(C3CCN(C(=O)c4ccncc4)CC3)cc2n1`: 32.85%.
Regarding `O=C1CC(c2ccncc2)C2(CCN(C(=O)c3cccc(F)c3)CC2)N1` (stereo not drawn), the INHIBITION is given as 11.3%.
Regarding `CCN(CC1CCCO1)C(=O)Nc1cc(C(N)=O)ccc1OC` (stereo not drawn), the INHIBITION is recorded as 2.3%.
In the case of `CC1=N[C@@]2(CC[C@@H]3CN(S(=O)(=O)N(C)C)C[C@@H]32)C(=O)N1CC(C)C`, the INHIBITION amounted to 7.96%.
Take `Cn1cc(CN2CCc3ncnc(N4CCOCC4)c3CC2)cn1`: the INHIBITION came out at 5.36%.
The same measure for `COc1ccc(OC2CCN(C(=O)CCc3n[nH]c(C)n3)CC2)cc1`: -4.23%.
The same measure for `CC1CCCCN1CCNC(=O)c1ccn(-c2ccccc2)n1` (stereo not drawn): 7.12%.
In the case of `O=C1CCCN1CCN1CCCC(c2ccn[nH]2)C1` (stereo not drawn), the INHIBITION was found to be -24.2%.
Next, `CC(C)(C)C(=O)NCCn1ccc(-c2ccncc2)n1`: 11.9%; `COc1ccc(CN2CC[C@H]3[C@H]2CC(=O)N3Cc2cccc(C)n2)cc1`: -31.9%.
The same measure for `c1cncc(CN2CCC3(COCCN(C4CCOCC4)C3)C2)c1` (stereo not drawn): 17.5%; for `Cc1ccc(NC2CCN(C(=O)c3ccoc3C)CC2)nn1`: 28.95%.
Next, `CN1CCCC(CNC(=O)N(C)Cc2ccc(Cl)c(F)c2)C1` (stereo not drawn): 31%; `COc1ccccc1CN(CCCn1ccnc1)CC1CCOC1` (stereo not drawn): 43.4%.
On to `Cc1cc(-c2cnc(N3CCC(C(N)=O)CC3)nc2C(C)C)on1`, for which the INHIBITION turned out to be 77.1%.
As for `Cn1cnnc1S(=O)(=O)Cc1cc(Cl)c2c(c1)OCCO2`, the INHIBITION is on record as 63.8%.
`CC(C)c1cnc(CN(C)C2CCN(CCCc3cnn(C)c3)C2)o1` (stereo not drawn): the INHIBITION was -7.31%.
On to `CC(C)OC(=O)N1CCCC(c2nccn2Cc2ccncc2)C1` (stereo not drawn), for which the INHIBITION is given as 50.3%.
Next, `CNC(=O)[C@@H]1CN(C(=O)CCOC)C[C@H]1c1ccnc(N2CCCC2)n1`: -4.68%; `Cn1cc(CN2CCCC(c3nccnc3-c3cccc(F)c3)C2)cn1` (stereo not drawn): 9.05%.
The same measure for `CN(C)c1ncccc1C(=O)N1CCc2c(ncn2C2CC2)C1`: -10.785%.
The same measure for `CCN1CCN(C(=O)c2cccc(CN3CCOCC3)c2)CC1`: -14.8%; for `CCc1[nH]c2c(CNc3cncc(C(=O)OC)n3)cc(C)cc2c1C`: 45%; for `OCC1CCC2(CC1)CN(Cc1ccsc1)Cc1ccccc1O2` (stereo not drawn): 51.5%.
`CNC(=O)c1cc(C2CCCN2)n[nH]1` (stereo not drawn): the INHIBITION is listed as 31.3%.
Regarding `COc1cc(-c2n[nH]c(CN)n2)cc(OC)c1OC`, the INHIBITION is -9.21%.
With `COc1cc(Oc2ncccc2C(F)(F)F)ccc1CN1CCCC1`, the INHIBITION was found to be 88.4%.
The same measure for `Cn1cc(C(=O)N2CCCC(C(=O)CCc3ccccc3)C2)cn1` (stereo not drawn): 10.7%; for `Cc1cc(C(=O)NCCc2c(C)nn(C)c2C)nc(N2CCCCC2)n1`: -10.5%; for `Cc1ccsc1CN(Cc1ccccn1)CC(C)C`: -21.5%.
Next, `CCCOc1ccccc1CN[C@@H]1CCC[C@H]1Cc1cc(C)no1`: 54.5%.
The same measure for `CNC(=O)[C@@H]1CCO[C@@H]2CCN(Cc3ccsc3)C[C@H]21`: 31.1%.
Take `O=C(c1ccoc1)N1CCOC2(COCCN(c3ncccn3)C2)C1` (stereo not drawn): the INHIBITION is listed as 46.6%.
Next, `CC(C)c1nccc(CN(C)Cc2cccc(-n3cccn3)c2)n1`: 6.9%; `CC(C)c1nc(CN2CCCC(Cn3cncn3)C2)cs1` (stereo not drawn): 31.2%; `Cc1ccc(C(N)=O)c(N2Cc3cnc(C(C)(C)C)nc3C2)n1`: 17.1%.
Regarding `Cc1nc(N2CC[C@@H](NC(=O)c3cnccn3)[C@H](O)C2)c2ccsc2n1`, the INHIBITION stood at 85.1%.
As to `O=C(C1CC(F)(F)C1)N1C[C@@H]2CN(Cc3ccoc3)CCO[C@@H]2C1`, the INHIBITION was -35.1%.
In the case of `Cc1ccc(-c2cc(CNC(=O)N3CCSCC3)on2)cc1`, the INHIBITION turned out to be -5.25%.
The same measure for `O=C(NCc1cccnc1)[C@@H]1C[C@@H]2CCN(c3ncc(F)cn3)C[C@@H]2O1`: -9.71%; for `Cn1cc(C2COC3(CCN(C(=O)c4ccsc4)CC3)C2)cn1` (stereo not drawn): 69.5%; for `COc1ccc(CNC(=O)Nc2ccc(S(=O)(=O)C(F)F)cc2)cc1`: 66.2%.
Turning to `O=C(C1CCC1)N1C[C@@H](c2ccsc2)[C@@H]2CN(C3CCCCC3)CC[C@@H]21`, the INHIBITION is given as 32.3%.
With `CC(C)SCCn1ccc2[nH]c(=O)c(C#N)cc2c1=O`, the INHIBITION was 23.5%.
With `NC(=O)Cn1c(CO)cnc1SCC(=O)NCc1ccccc1`, the INHIBITION amounted to 15%.
Next, `Cc1cccc(CN2C[C@@H]3CN(C(=O)c4cnoc4C)C[C@@H]3C2=O)n1`: 1.34%; `CC(C)=CCN1C(=O)[C@@H]2CC[C@H]1CN(C(=O)CCc1n[nH]c(C)c1C)C2`: 43.8%; `O=C(NCCN1CCOCC1)C(OC1CCCC1)c1ccccc1` (stereo not drawn): 69.5%.
For `Cc1cccc(C)c1OCCCN1CCC(n2cncn2)CC1`, the INHIBITION was -49.5%.
Take `O=C(CCN1CCCCC1)Nc1c2c(cc3c1CCC3)CCC2`: the INHIBITION is listed as 18.8%.
With `CCn1c(SCC(=O)N2CCCC2)nc2cc(C)[nH]c2c1=O`, the INHIBITION stood at 40%.
As to `COc1ccnc(N2CCN(C(=O)c3cc(C4CC4)[nH]n3)CC2)n1`, the INHIBITION is listed as 25.1%.
The same measure for `CN(C)S(=O)(=O)N1CCN(C(=O)c2cc(-c3ccccc3)[nH]n2)CC1`: 18.5%; for `Cc1nc(N[C@H]2COC[C@@H]2N2CCCC2)c2cnn(C)c2n1`: 32.7%; for `CC(C)(NS(C)(=O)=O)c1nc(-c2ccncc2)no1`: 22%.
Next, `CCc1nn(C)c(Cl)c1CN1CCCC2(CC1)CN(C)C(=O)O2` (stereo not drawn): 53.4%.
`Cc1nc(CN2CCCN(CCOc3ccc(C#N)cc3)CC2)no1`: the INHIBITION came to 56.6%.
The same measure for `O=C([C@H]1CCCO1)N1Cc2nccn2CC(COc2cccnc2)C1` (stereo partly drawn): -30%.
Regarding `CSc1nnc(C2CCN(C(=O)N3CCCC3)CC2)n1C`, the INHIBITION is listed as 16.185%.
The same measure for `COc1ccc(-n2cccn2)c(CN2CCC3(CCCNC3)C2)c1` (stereo not drawn): 13%; for `CCCN1C[C@H](NC(=O)c2ccccc2F)[C@@H](c2ccc(OC)cc2)C1`: 54.4%; for `Cc1noc(C)c1-c1cc(C2CCNCC2)ccn1`: 20.8%.
Consider `CN1CCN([C@H]2COC[C@@H]3CN(Cc4cccnc4)C[C@@H]32)CC1`, for which the INHIBITION was found to be 57.9%.
Next, `Cc1nc(C)c(C(=O)N2CCc3ccc(F)cc3C2C)o1` (stereo not drawn): -11.6%.
With `CC1=N[C@@]2(CC[C@@H]3CN(Cc4ccccc4F)C[C@@H]32)C(=O)N1C`, the INHIBITION came out at 19.8%.
The same measure for `CCn1cnnc1CNC(=O)N1CCN(c2ccccc2O)CC1`: 36.1%.
